Assay outcomes (PubChem BioAssay)
This is a sample that favours compounds with a hit; in the whole collection about 2.3% have one here.
MCL1-BIM inh: inhibitors of human MCL1 binding to BIM-BH3 peptide; Q07820; 0.68% of 320,000 active; GST-MCL1 / FITC-Bim-BH3 fluorescence polarization; inhibition, % at 10.9 µM;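 active = inhibition above the mean inhibition of all tested compounds plus 3 SD, set per campaign, cut at about 40% in these data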;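 note: 0% = DMSO wells and 100% = unlabeled Bim-BH3 peptide control; higher means more loss of mP so more displacement of Bim peptide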
BCLXL inh: blocks human Bcl-xL binding to Bim BH3 peptide; GST-Bcl-xL / FITC-Bim BH3 peptide fluorescence polarization; 0.7% of 320,000 active; AID 2129; inhibition, % at 10.9 µM;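 active = inhibition above the mean of all tested compounds plus 3 SD, cutoff set per campaign, cut at about 30% in these data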;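 note: 0% = DMSO wells and 100% = unlabeled Bim-BH3 peptide competitor; inhibitors lower millipolarization by displacing the labeled peptide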
Target sequence (Q07817 whole entry, looked up): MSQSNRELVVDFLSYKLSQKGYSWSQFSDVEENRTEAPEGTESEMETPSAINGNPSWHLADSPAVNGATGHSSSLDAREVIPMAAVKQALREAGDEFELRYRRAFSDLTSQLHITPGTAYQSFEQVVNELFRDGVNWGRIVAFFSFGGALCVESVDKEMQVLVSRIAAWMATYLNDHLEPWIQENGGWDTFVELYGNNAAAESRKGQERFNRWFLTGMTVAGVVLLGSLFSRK
Mcl1-Bid inh: disrupts binding of human Mcl-1 to Bid peptide; Q07820; TR-FRET Mcl-1/Bid-Dy647 peptide binding, 1536-well; inhibition, % at 21.7 µM; 0.97% of 220,000 active; AID 1021;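 active = compounds that cut the binding signal by more than half at the single screening dose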;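 note: His-tagged Mcl-1 with europium anti-His antibody binding Bid BH3 peptide; 0% = Mcl-1 plus peptide wells and 100% = peptide-only wells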
Mcl-1 Bim block: human Bim-Mcl-1 interaction inhibition. 0.1% of 190,000 active. Q07820. Bead-based flow cytometry, Bim peptide-Mcl-1 binding. inhibition, % at 10 µM; in the data active = inhibition above about 40%;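 note: 0% = no compound tracer wells and 100% = peptide blocker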
GLD-1 TGE inh: GLD-1-TGE RNA interaction inhibition (C. elegans); purified GLD-1 + fluorescein TGE RNA, fluorescence polarization; 0.44% of 320,000 active; inhibition, % at 5.96 µM; Q17339; AID 2280;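 active = percent inhibition above a per-plate cutoff, the plate mean of test compounds plus 3 SD, cut at about 30% in these data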;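 note: 0% = DMSO wells with GLD-1 and probe and 100% = wells lacking GLD-1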
Mcl1-Noxa inh: disrupts binding of human Mcl-1 to Noxa peptide | TR-FRET Mcl-1/Noxa peptide binding, 2 h | inhibition, % at 21.7 µM | 1.5% of 220,000 active;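 active = compounds that cut the protein-peptide binding signal by more than 50% relative to plate controls in a single-dose test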;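 note: His-tagged Mcl-1 with rhodamine Noxa BH3 peptide and terbium anti-His antibody; 0% = Mcl-1 plus Noxa peptide wells and 100% = peptide-only wells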
Bcl-xL conf: counter-screen for MCL1 inhibitors: confirmation of human Bcl-xL inhibitors; shares compounds with MCL1-BIM inh; GST-Bcl-xL / FITC-Bim BH3 peptide FP binding; inhibition, % at 10.9 µM; 54% of 1,700 active; AID 2166;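 active = inhibition above a cutoff equal to the mean inhibition of all tested compounds plus 3 SD, cut at about 30% in these data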;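 note: 0% = DMSO wells and 100% = unlabeled Bim BH3 control peptide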
MCL1 inh confirm: MCL1-BIM-BH3 interaction inhibition, confirmation | shares compounds with MCL1-BIM inh | GST-MCL1 / FITC-Bim-BH3 fluorescence polarization | inhibition, % at 10.9 µM | 61% of 1,700 active | AID 2168;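 active = inhibition above the average of all tested compounds plus 3 SD, cut at about 40% in these data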;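 note: 0% = DMSO wells and 100% = unlabeled Bim-BH3 control peptide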
Numbers without * were called inactive; / = not tested or not shown; + = active, no number.

SMILES	MCL1-BIM inh	BCLXL inh	Mcl1-Bid inh	Mcl-1 Bim block	GLD-1 TGE inh	Mcl1-Noxa inh	Bcl-xL conf	MCL1 inh confirm
CCCCNC(=S)Nc1ccc(OC)nc1	58*	56*	-41	-2	49*	4	43*	52*
O=S(=O)(Nc1ccc(Cl)cc1)c1ccc(N2CCOCC2)c(NC(=S)NCCN2CCOCC2)c1	6	5	-15	-6	-9	22	/	/
COc1cccc(NC(=O)[C@@H](NC(=O)N2CCn3c2nc2ccccc23)C(C)C)c1	9	6	/	/	2	/	/	/
COC(=O)CC1Sc2ccccc2NC1=O (stereo not given)	12	9	-25	-3	-1	14	/	/
CCOC(=O)CSc1nnc(Cn2nnc3ccccc32)n1-c1ccc(F)cc1	-4	-4	-11	/	-5	11	/	/
Cc1nn(-c2ccccc2)c(Cl)c1/C=N/Nc1ccc(S(=O)(=O)Nc2ccccc2C(=O)O)cc1[N+](=O)[O-]	54*	23	100*	-3	8	105*	20	27
C/C(O)=c1/ccc2cccc3nc(C)nc1c23	61*	71*	-28	3	22	1	62*	57*
CS(=O)(=O)c1ccc(NC(=O)CCN2C(=O)C3CCCCC3C2=O)cc1 (stereo not given)	-10	-2	/	/	2	/	/	/
COc1ccc(CNC(=O)Cc2csc(Nc3nc(=S)[nH]c4ccccc34)n2)cc1	3	4	34	0	-4	-3	/	/
CC(Oc1ccc(F)cc1)C(=O)Nc1cccc(-c2nn[nH]n2)c1 (stereo not given)	41*	13	/	/	3	/	-4	-23
CCN1c2ccccc2N(C)C1(C)c1ccccc1 (stereo not given)	94*	88*	30	2	66*	85*	61*	98*
CCOc1ccc(/C=C2\CCCc3c2nc2ccccc2c3C(=O)O)cc1OC	+	176*	/	/	150*	/	183*	+
COc1ccc(C(=O)N/N=C(\C)c2ccc3c(c2)C2C=CCC2C(c2ccccc2)N3)cc1 (stereo not given)	56*	30	-2	3	-1	46	5	-1
CSCC(C)N1CCC(n2nccc2NC(=O)CCCc2ccccc2)CC1 (stereo not given)	108*	99*	/	/	45*	/	99*	119*
O=C1CSC(c2ccc(Cl)cc2)N1c1cccnc1 (stereo not given)	5	0	-10	/	4	13	/	/
COC(=O)C1=COC(C)C2CN3CCc4c([nH]c5cc(OC)c(OC)cc45)C3CC12 (stereo not given)	96*	92*	-112	/	53*	-14	94*	113*
COc1ccc(OC)c2nc3c(cc12)CCC3	53*	52*	/	/	32*	/	10	5
O=C(NCCS(=O)(=O)N1CCN(Cc2ccccc2)CC1)c1ccc(F)cc1	-3	3	/	/	7	/	/	/
CC1=C(C(N)=O)C(c2ccc(Br)cc2)n2nc(CCCO)nc2N1 (stereo not given)	-29	-23	/	/	-41	/	/	/
O=C(C1CC(=O)N(c2ccc3c(c2)OCCO3)C1)N1CCN(c2cccc(C(F)(F)F)c2)CC1 (stereo not given)	-10	-10	/	/	1	/	/	/
N#C/C(=C\c1ccc(-c2ccc(F)cc2)o1)C(=O)Nc1nc(-c2cccs2)cs1	41*	27	22	1	9	57*	45*	73*
O=C1c2cc([N+](=O)[O-])cc3cc([N+](=O)[O-])cc(c23)C(=O)N1c1ccccn1	14	13	21	-6	7	12	/	/
CN(C)C(=O)CSc1nc2ccc(C(=O)c3ccccc3)cc2[nH]1	-5	0	/	/	4	/	/	/
COc1ccc(C(CNC(=O)Nc2ccccc2)N2CCN(C)CC2)cc1 (stereo not given)	46*	-1	/	/	0	/	7	13
O=C(CSc1nc(-c2ccccc2)cc(=O)[nH]1)N1CCOCC1	48*	6	-1	-5	10	23	10	3
O=C(CN1C(=O)/C(=C/c2ccco2)SC1=S)Nc1ccc(O)c(C(=O)O)c1	58*	34*	/	/	-8	/	23	47*
